{
  "source": "the supplement of paper PMC8728848",
  "binders": {"B1": {"name": "Gal 2 (Homo sapiens), P05162 (protein)", "chain": "MTGELEVKNMDMKPGSTLKITGSIADGTDGFVINLGQGTDKLNLHFNPRFSESTIVCNSLDGSNWGQEQREDHLCFSPGSEVKFTVTFESDKFKVKLPDGHELTFPNRLGHSHLSYLSVRGGFNMSSFKLKE"}},
  "assay_in_all_cases": "glycan array binding signal (z-score within array); higher = stronger binding",
  "conditions_in_all_cases": "glycan notation: IUPAC condensed, linker removed",
  "key": {"[1]": {"target": "Fuc(a1-2)Gal(b1-3)GalNAc(b1-3)Gal(b1-4)Glc", "in_short": "(§1)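 Glycan array data came from 3228 arrays in the Consortium for Functional Glycomics database, and only arrays with an available protein sequence were kept. Glycan names were put into IUPAC-condensed notation, and columns mapping to the same glycan were averaged. The binding signal is a within-array Z-score, averaged across arrays of one protein sequence run at different concentrations or buffers and across linkers. A negative Z-score can be read as non-binding.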"}, "[2]": {"target": "Fuc(a1-2)Gal(b1-3)GlcNAc(b1-3)Gal(b1-4)Glc", "in_short": "as §1"}, "[3]": {"target": "Fuc(a1-2)Gal(b1-3)GlcNAc(b1-3)[Fuc(a1-2)Gal(b1-3)GlcNAc(b1-6)]GalNAc", "in_short": "as §1"}, "[4]": {"target": "Fuc(a1-2)Gal(b1-3)[Fuc(a1-4)]GlcNAc(b1-2)Man(a1-3)[Fuc(a1-2)Gal(b1-3)[Fuc(a1-4)]GlcNAc(b1-2)Man(a1-6)]Man(b1-4)GlcNAc(b1-4)[Fuc(a1-6)]GlcNAc(b1-4)[Fuc(a1-6)]GlcNAc", "in_short": "as §1"}, "[5]": {"target": "Fuc(a1-2)Gal(b1-4)GlcNAc(b1-3)Gal(b1-4)GlcNAc", "in_short": "as §1"}, "[6]": {"target": "Fuc(a1-2)Gal(b1-4)GlcNAc(b1-3)Gal(b1-4)GlcNAc(b1-3)Gal(b1-4)GlcNAc", "in_short": "as §1"}, "[7]": {"target": "Fuc(a1-2)Gal3S(b1-4)GlcNAc", "in_short": "as §1"}, "[8]": {"target": "Fuc(a1-2)Gal6S(b1-4)Glc6S", "in_short": "as §1"}, "[9]": {"target": "Fuc(a1-2)[Gal(a1-3)]Gal(b1-4)GlcNAc", "in_short": "as §1"}, "[10]": {"target": "Fuc(a1-2)[Gal(a1-3)]Gal(b1-4)GlcNAc(b1-2)Man(a1-3)[Fuc(a1-2)[Gal(a1-3)]Gal(b1-4)GlcNAc(b1-2)Man(a1-6)]Man(b1-4)GlcNAc(b1-4)[Fuc(a1-6)]GlcNAc", "in_short": "as §1"}, "[11]": {"target": "Fuc(a1-2)[GalNAc(a1-3)]Gal(b1-3)GlcNAc", "in_short": "as §1"}, "[12]": {"target": "Fuc(a1-2)[GalNAc(a1-3)]Gal(b1-4)GlcNAc", "in_short": "as §1"}, "[13]": {"target": "Fuc(a1-2)[GalNAc(a1-3)]Gal(b1-4)GlcNAc(b1-2)Man", "in_short": "as §1"}, "[14]": {"target": "Fuc(a1-2)[GalNAc(a1-3)]Gal(b1-4)[Fuc(a1-3)]GlcNAc(b1-3)GalNAc", "in_short": "as §1"}, "Fuc(a1-3)GlcNAc": {"target": "Fuc(a1-3)GlcNAc", "in_short": "as §1"}, "[15]": {"target": "Gal(a1-3)Gal(b1-3)GlcNAc(b1-2)Man(a1-3)[Gal(a1-3)Gal(b1-3)GlcNAc(b1-2)Man(a1-6)]Man(b1-4)GlcNAc(b1-4)GlcNAc", "in_short": "as §1"}, "[16]": {"target": "Gal(a1-4)Gal(b1-4)GlcNAc(b1-3)Gal(b1-4)Glc", "in_short": "as §1"}, "Gal(b1-3)Gal": {"target": "Gal(b1-3)Gal", "in_short": "as §1"}, "[17]": {"target": "Gal(b1-3)GalNAc(a1-3)[Fuc(a1-2)]Gal(b1-4)GlcNAc", "in_short": "as §1"}, "[18]": {"target": "Gal(b1-3)GlcNAc(a1-3)Gal(b1-4)GlcNAc", "in_short": "as §1"}, "[19]": {"target": "Gal(b1-3)GlcNAc(b1-3)Gal(b1-4)Glc", "in_short": "as §1"}, "[20]": {"target": "Gal(b1-3)GlcNAc(b1-3)Gal(b1-4)GlcNAc", "in_short": "as §1"}, "[21]": {"target": "Gal(b1-3)[Fuc(a1-4)]GlcNAc(b1-3)Gal(b1-4)[Fuc(a1-3)]GlcNAc", "in_short": "as §1"}, "[22]": {"target": "Gal(b1-3)[Neu5Ac(b2-6)]GalNAc", "in_short": "as §1"}, "[23]": {"target": "Gal(b1-4)GalNAc(a1-3)[Fuc(a1-2)]Gal(b1-4)GlcNAc", "in_short": "as §1"}, "[24]": {"target": "Gal(b1-4)GlcNAc(b1-2)Man(a1-3)[Gal(b1-4)GlcNAc(b1-2)Man(a1-6)][GlcNAc(b1-4)]Man(b1-4)GlcNAc(b1-4)[Fuc(a1-6)]GlcNAc", "in_short": "as §1"}, "GalNAc(a1-3)Gal": {"target": "GalNAc(a1-3)Gal", "in_short": "as §1"}, "Glc(a1-6)Glc(a1-6)Glc": {"target": "Glc(a1-6)Glc(a1-6)Glc", "in_short": "as §1"}, "[25]": {"target": "GlcNAc(a1-4)Gal(b1-4)GlcNAc(b1-3)Gal(b1-4)GlcNAc", "in_short": "as §1"}, "[26]": {"target": "GlcNAc(b1-2)Man(a1-3)[GlcNAc(b1-4)][GlcNAc(b1-2)Man(a1-6)]Man(b1-4)GlcNAc(b1-4)GlcNAc", "in_short": "as §1"}, "[27]": {"target": "GlcNAc(b1-3)[GlcNAc(b1-6)]GlcNAc(b1-4)GlcNAc", "in_short": "as §1"}, "[28]": {"target": "GlcNAc(b1-6)Gal(b1-4)GlcNAc", "in_short": "as §1"}, "Man(b1-4)GlcNAc": {"target": "Man(b1-4)GlcNAc", "in_short": "as §1"}, "[29]": {"target": "Neu5Ac(a2-3)Gal(b1-3)[Fuc(a1-4)]GlcNAc", "in_short": "as §1"}, "[30]": {"target": "Neu5Ac(a2-3)Gal(b1-4)GlcNAc(b1-3)Gal(b1-4)GlcNAc", "in_short": "as §1"}, "[31]": {"target": "Neu5Ac(a2-3)Gal(b1-4)GlcNAc(b1-3)Gal(b1-4)GlcNAc(b1-3)Gal(b1-4)GlcNAc(b1-2)Man(a1-3)[Neu5Ac(a2-3)Gal(b1-4)GlcNAc(b1-3)Gal(b1-4)GlcNAc(b1-3)Gal(b1-4)GlcNAc(b1-2)Man(a1-6)]GalNAc", "in_short": "as §1"}, "[32]": {"target": "Neu5Ac(a2-3)Gal(b1-4)[Fuc(a1-3)]GlcNAc(b1-3)Gal(b1-4)GlcNAc", "in_short": "as §1"}, "[33]": {"target": "Neu5Ac(a2-6)Gal(b1-4)GlcNAc(b1-2)Man(a1-3)[GlcNAc(b1-4)][Neu5Ac(a2-6)Gal(b1-4)GlcNAc(b1-2)Man(a1-6)]Man(b1-4)GlcNAc(b1-4)GlcNAc", "in_short": "as §1"}, "[34]": {"target": "Neu5Ac(a2-6)Gal(b1-4)GlcNAc(b1-2)Man(a1-6)[Man(a1-3)]Man(b1-4)GlcNAc(b1-4)GlcNAc", "in_short": "as §1"}, "[35]": {"target": "Neu5Ac(a2-6)Gal(b1-4)GlcNAc(b1-3)Gal(b1-4)GlcNAc(b1-2)Man(a1-3)[Neu5Ac(a2-6)Gal(b1-4)GlcNAc(b1-3)Gal(b1-4)GlcNAc(b1-2)Man(a1-6)]GalNAc", "in_short": "as §1"}, "[36]": {"target": "Neu5Ac(a2-6)Gal(b1-4)GlcNAc(b1-6)[Gal(b1-3)GlcNAc(b1-3)]Gal(b1-4)Glc", "in_short": "as §1"}, "[37]": {"target": "Neu5Ac(b2-6)Gal(b1-4)GlcNAc", "in_short": "as §1"}, "[38]": {"target": "Neu5Gc(a2-3)Gal(b1-4)[Fuc(a1-3)]GlcNAc", "in_short": "as §1"}},
  "note": "The entries come from a sample that favours the strongest signals as a whole.",
  "data": [
    {"binder": "B1", "values": [
      {"measurement": "glycan array binding signal (z-score)", "setting": "[1]", "result": 3.12},
      {"measurement": "glycan array binding signal (z-score)", "setting": "[2]", "result": 2.35},
      {"measurement": "glycan array binding signal (z-score)", "setting": "[3]", "result": -0.048},
      {"measurement": "glycan array binding signal (z-score)", "setting": "[4]", "result": 0.137},
      {"measurement": "glycan array binding signal (z-score)", "setting": "[5]", "result": 2.16},
      {"measurement": "glycan array binding signal (z-score)", "setting": "[6]", "result": 2.4},
      {"measurement": "glycan array binding signal (z-score)", "setting": "[7]", "result": -0.17},
      {"measurement": "glycan array binding signal (z-score)", "setting": "[8]", "result": -0.193},
      {"measurement": "glycan array binding signal (z-score)", "setting": "[9]", "result": 2.52},
      {"measurement": "glycan array binding signal (z-score)", "setting": "[10]", "result": 8.45},
      {"measurement": "glycan array binding signal (z-score)", "setting": "[11]", "result": 3.75},
      {"measurement": "glycan array binding signal (z-score)", "setting": "[12]", "result": 5.89},
      {"measurement": "glycan array binding signal (z-score)", "setting": "[13]", "result": 13.5},
      {"measurement": "glycan array binding signal (z-score)", "setting": "[14]", "result": -0.08},
      {"measurement": "glycan array binding signal (z-score)", "setting": "Fuc(a1-3)GlcNAc", "result": -0.254},
      {"measurement": "glycan array binding signal (z-score)", "setting": "[15]", "result": -0.222},
      {"measurement": "glycan array binding signal (z-score)", "setting": "[16]", "result": -0.229},
      {"measurement": "glycan array binding signal (z-score)", "setting": "Gal(b1-3)Gal", "result": -0.268},
      {"measurement": "glycan array binding signal (z-score)", "setting": "[17]", "result": 9.48},
      {"measurement": "glycan array binding signal (z-score)", "setting": "[18]", "result": -0.111},
      {"measurement": "glycan array binding signal (z-score)", "setting": "[19]", "result": 0.74},
      {"measurement": "glycan array binding signal (z-score)", "setting": "[20]", "result": 0.837},
      {"measurement": "glycan array binding signal (z-score)", "setting": "[21]", "result": -0.269},
      {"measurement": "glycan array binding signal (z-score)", "setting": "[22]", "result": -0.237},
      {"measurement": "glycan array binding signal (z-score)", "setting": "[23]", "result": 5.71},
      {"measurement": "glycan array binding signal (z-score)", "setting": "[24]", "result": -0.215},
      {"measurement": "glycan array binding signal (z-score)", "setting": "GalNAc(a1-3)Gal", "result": -0.281},
      {"measurement": "glycan array binding signal (z-score)", "setting": "Glc(a1-6)Glc(a1-6)Glc", "result": -0.2},
      {"measurement": "glycan array binding signal (z-score)", "setting": "[25]", "result": -0.28},
      {"measurement": "glycan array binding signal (z-score)", "setting": "[26]", "result": -0.084},
      {"measurement": "glycan array binding signal (z-score)", "setting": "[27]", "result": -0.396},
      {"measurement": "glycan array binding signal (z-score)", "setting": "[28]", "result": -0.272},
      {"measurement": "glycan array binding signal (z-score)", "setting": "Man(b1-4)GlcNAc", "result": -0.273},
      {"measurement": "glycan array binding signal (z-score)", "setting": "[29]", "result": -0.214},
      {"measurement": "glycan array binding signal (z-score)", "setting": "[30]", "result": -0.292},
      {"measurement": "glycan array binding signal (z-score)", "setting": "[31]", "result": 0.02},
      {"measurement": "glycan array binding signal (z-score)", "setting": "[32]", "result": -0.229},
      {"measurement": "glycan array binding signal (z-score)", "setting": "[33]", "result": -0.169},
      {"measurement": "glycan array binding signal (z-score)", "setting": "[34]", "result": -0.12},
      {"measurement": "glycan array binding signal (z-score)", "setting": "[35]", "result": -0.008},
      {"measurement": "glycan array binding signal (z-score)", "setting": "[36]", "result": -0.21},
      {"measurement": "glycan array binding signal (z-score)", "setting": "[37]", "result": -0.244},
      {"measurement": "glycan array binding signal (z-score)", "setting": "[38]", "result": -0.212}
    ]}
  ]
}
